Test results from PubChem BioAssay (Tox21).
Results filed as inconclusive are left out. A number with no mark means an inactive call. Activity calls are given as the source filed them. The call rests on the fitted dose curve; in most records, active means well fitted cell-killing curve with a large enough effect in the repeat runs; inconclusive means weak or mixed curves, or effect the other way; inactive means flat fitted curve, though single readings scatter.

Assay: cAMP Responsive Elements (CRE) small molecule antagonists, cell-based qHTS assay: qHTS cell viability counter screen (AID 2060913); further: nearly all actives have a fitted effect of over 40% in size
Conditions: CRE-bla HEK293T viability, CellTiter-Glo luminescence, 5 h; series mostly up to 92.4 µM; viability change, negative = cytotoxic: at the top concentration
How it was run: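 CRE-bla HEK293T cells were seeded in assay medium with 10% dialyzed FBS, incubated 18 hrs at 37 C, then exposed to compounds plus 0.25 uM final NKH477 for 3 hrs. Viability was read by CellTiter-Glo luminescence after 30 min, in the same wells.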
On the % scale 0 is the no-effect control and ±100 the full control effect; potency means the concentration at half of the fitted maximal effect.

| SMILES | viability change, negative = cytotoxic | Potency |
| --- | --- | --- |
| C1CS1 | -7.74% |  |
| CN1C2CCC(C)(C)C1CC(OC(=O)C(O)(c1cccs1)c1cccs1)C2 (stereo not given) | -3.24% [at 42.5 µM] |  |
| O=[N+]([O-])C(Br)(CO)CO | -1.38% |  |
| CC(=O)NNc1ccccc1 | 11.5% |  |
| CCOP(=S)(OCC)Oc1ccc(Cl)cc1Cl | -8.66% |  |
| CC(C)CCCCCOC(=O)c1ccccc1C(=O)OCCCCCC(C)C | -13% |  |
| BrCCCCCCBr | 0.438% |  |
| Nc1ccc(-c2ccc(N)c(N)c2)cc1N |  | inactive |
| CN1C(=O)NC(=O)C(C)(C2=CCCCC2)C1=O (stereo not given) | 6.11% [at 42.5 µM] |  |
| Clc1cccc2ccccc12 | -8.52% |  |
| NC(=S)C(N)=S | -10.2% |  |
| O=C(Oc1ccc(Br)cc1)N1CCN2CCC1CC2 | -0.84% |  |
| Cc1cc(-c2ccc(N)c(C)c2)ccc1N |  | inactive |
| Cl/C=C/Cl |  | inactive |
| N#CC(Br)(Br)C(N)=O | -15.1% |  |
| OC(Cc1ccccc1Cl)(Cn1cncn1)C1(Cl)CC1 (stereo not given) | -5.86% |  |
| Clc1c(Cl)c(Cl)c(Cl)c(Cl)c1Cl | 2.46% [at 8.39 µM] |  |
| O=[N+]([O-])c1ccccc1CCl | -10.5% |  |
| CCC1(C2=NCCN2)Cc2ccccc2O1 (stereo not given) | -0.681% [at 42.5 µM] |  |
| Cc1ccc(CCl)cc1 | 6.1% |  |

| SMILES | viability change, negative = cytotoxic | Potency |
| --- | --- | --- |
| CCC(C)c1cc([N+](=O)[O-])cc([N+](=O)[O-])c1O (stereo not given) | 12.9% |  |
| O=C1NC(=O)C(=O)C(=O)N1 | 2.88% |  |
| Nc1cnn(-c2ccccc2)c(=O)c1Cl | -2.42% |  |
| ClCCOCCCl |  | inactive |
| c1ccc2c(c1)CCNC2 | 3.71% |  |
| CC[C@H](N)c1ccccc1 | 9.32% |  |
| O=S(=O)(O)O |  | inactive |
| C[C@H]1O[C@H](OC2[C@@H](O)[C@@H](O)C(O)[C@H](O)[C@H]2O)[C@@H](N)C[C@@H]1N=C(N)C(=O)O (stereo not given in full) | -0.412% |  |
| Cc1ccc(N)cc1 |  | inactive |
| CCCn1cc[n+](C)c1 |  | inactive |
| CC(C#N)CCC#N (stereo not given) |  | inactive |
| COC(=O)c1ccc(CBr)cc1 | 11.7% |  |
| CC(=O)CN(CC(C)=O)N=O | 7.64% |  |
| CC(C)OC(=O)Nc1cccc(Cl)c1 |  | inactive |
| Cc1cc(Cl)ccc1OCC(=O)O |  | inactive |
| CNC(=S)S |  | inactive |
| Cc1ccc(N=C=O)cc1N=C=O |  | inactive |
| ClCC(Cl)(Cl)Cl | -4.29% |  |
| CCCCNC(=O)n1c(NC(=O)OC)nc2ccccc21 |  | inactive |
| CCC[CH2][Sn]([CH2]CCC)([CH2]CCC)[O][Sn]([CH2]CCC)([CH2]CCC)[CH2]CCC |  | 1.5 µM (active) |
